Measured values as given in PubChem BioAssay (Tox21).
Inconclusive results are not listed. Calls of active or inactive are those of the source. Calls follow the shape of the dose curve; as a rule, active = well fitted activation curve with a large enough effect in the signal ratio in the repeat runs (not every such curve was filed as active); inconclusive = weak or mixed curves, or effect the other way; inactive = no such curve, though single readings can be large or run the other way; the % refers to the signal ratio.

Molecular target: Peroxisome proliferator-activated receptor gamma (Homo sapiens) (UniProt P37231)
Sequence (P37231 whole entry, looked up): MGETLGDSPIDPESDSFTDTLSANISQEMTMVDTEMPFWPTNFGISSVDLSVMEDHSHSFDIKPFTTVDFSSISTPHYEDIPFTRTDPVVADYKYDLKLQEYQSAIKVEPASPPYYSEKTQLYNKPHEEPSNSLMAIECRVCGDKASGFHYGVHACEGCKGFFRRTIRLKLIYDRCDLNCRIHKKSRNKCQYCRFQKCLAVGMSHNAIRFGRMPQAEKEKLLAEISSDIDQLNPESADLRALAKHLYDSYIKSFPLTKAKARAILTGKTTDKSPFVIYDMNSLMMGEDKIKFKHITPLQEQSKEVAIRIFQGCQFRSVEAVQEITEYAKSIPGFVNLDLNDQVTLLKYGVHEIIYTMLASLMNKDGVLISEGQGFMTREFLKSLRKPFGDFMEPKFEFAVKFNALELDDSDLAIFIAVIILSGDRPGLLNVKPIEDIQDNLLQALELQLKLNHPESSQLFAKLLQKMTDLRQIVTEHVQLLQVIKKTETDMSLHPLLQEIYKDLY
Experiment: qHTS assay to identify small molecule agonists of the peroxisome proliferator-activated receptor gamma (PPARg) signaling pathway (AID 743094)
Conditions: HEK293H PPARg-UAS-bla, beta-lactamase FRET ratio, 17 h; series mostly up to 57 µM; activation: at the top concentration
Procedure, shortened: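 Cell-based bla reporter, HEK293H background, PPARg-driven UAS. Pre-incubation 5 h, 37C, 5% CO2. Compound 17 h, 37C. Substrate 1 h RT; fluorescence.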
% is scaled to controls: 0 for no effect and ±100 for the full control effect; potency is read from the fitted curve at half-maximal effect.

Question: For `CC(C)(S)C(=O)N[C@@H](CS)C(=O)O`, which Potency is on record?
Answer: Its Potency is “inactive”.

Question: With `C[S+](C)CCC(N)C(=O)O` (stereo unspecified) as the compound, how does the “activation” value read?
Answer: Its value is 0.935% (inactive).

Question: Which Potency does the source give for `CC(C)(C)c1ccc2c(S(=O)(=O)O)c(C(C)(C)C)ccc2c1` here?
Answer: The Potency was 9.52 µM (active).

Question: How did the “activation” value turn out when `CC(=O)NC[C@H]1CN(c2ccc(N3CCOCC3)c(F)c2)C(=O)O1` was run?
Answer: The value was -0.67% (inactive).

Question: How did the “activation” value turn out when `CC(=O)O[C@H]1C[C@@H]2CC[C@@H]3[C@H](CC[C@@]4(C)[C@H]3C[C@H]([N+]3(C)CCCCC3)[C@@H]4OC(C)=O)[C@@]2(C)C[C@@H]1[N+]1(C)CCCCC1` was run?
Answer: Its value is 1.08% (inactive).

Question: With `N#Cc1c(N(CC(=O)O)CC(=O)O)sc(C(=O)O)c1CC(=O)O` as the compound, how does the “activation” value read?
Answer: Its value is 2.87% (inactive).

Question: For `CC[C@H]1OC(=O)C[C@@H](O)[C@H](C)[C@@H](O[C@@H]2O[C@H](C)[C@@H](O[C@H]3C[C@@](C)(O)[C@@H](O)[C@H](C)O3)[C@H](N(C)C)[C@H]2O)[C@@H](CC=O)C[C@@H](C)C(=O)/C=C/C(C)=C/[C@@H]1CO[C@@H]1O[C@H](C)[C@@H](O)[C@@H](OC)[C@H]1OC`, which “activation” value is on record?
Answer: Its value is 2.92% (inactive).

Question: For `COC1=C(OC)C(=O)C(C/C=C(\C)CC/C=C(\C)CC/C=C(\C)CC/C=C(\C)CC/C=C(\C)CC/C=C(\C)CC/C=C(\C)CC/C=C(\C)CC/C=C(\C)CCC=C(C)C)=C(C)C1=O`, which Potency is on record?
Answer: Its Potency is “inactive”.

Question: For `CCC[C@@H]1C[C@@H](C(=O)N[C@@H]([C@H]2O[C@H](SC)[C@H](OP(=O)(O)O)[C@@H](O)[C@H]2O)[C@H](C)Cl)N(C)C1`, which Potency is on record?
Answer: Its Potency is “inactive”.

Question: For `CC1=C(/C=C/C(C)=C/C=C/C(C)=C/C=C/C=C(C)/C=C/C=C(C)/C=C/C2=C(C)CCCC2(C)C)C(C)(C)CCC1`, which “activation” value is on record?
Answer: Its value is -1.83% (inactive).

Question: `C[N+](C)(C)CCOP(=O)(O)OP(=O)([O-])OC[C@H]1O[C@@H](n2ccc(N)nc2=O)[C@H](O)[C@@H]1O` was tested. Which Potency did it give?
Answer: The Potency was “inactive”.

Question: For `NC(=O)C1c2ccccc2CCc2ccccc21`, which “activation” value is on record?
Answer: The value was -6% (inactive).

Question: With `CO/N=C(\C(=O)N[C@@H]1C(=O)N2C(C(=O)[O-])=C(C[n+]3ccc(N)n3CCO)CS[C@H]12)c1csc(N)n1` as the compound, how does the “activation” value read?
Answer: The value was 6.19% (inactive).

Question: How did the “activation” value turn out when `CC(=O)OCC1=C(C(=O)O)N2C(=O)[C@@H](NC(=O)Cc3ccccc3)[C@H]2SC1` was run?
Answer: Its value is -0.311% (inactive).

Question: For `CS(=O)(=O)c1ccc([C@@H](O)[C@@H](COC(=O)CN)NC(=O)C(Cl)Cl)cc1`, which “activation” value is on record?
Answer: The value was 3.06% (inactive).

Question: `Cc1cccc(C)c1NC(=O)C1CCCCN1C` (stereo unspecified) was tested. Which “activation” value did it give?
Answer: Its value is 0.867% (inactive).

Question: For `CC(=NCc1ccccc1)c1ccccc1O`, which “activation” value is on record?
Answer: Its value is -1.77% (inactive).

Question: How did the Potency turn out when `CSCC[C@H](NC(=O)[C@H](Cc1ccc(OS(=O)(=O)O)cc1)NC(=O)[C@@H](N)CC(=O)O)C(=O)NCC(=O)N[C@@H](Cc1c[nH]c2ccccc12)C(=O)N[C@@H](CCSC)C(=O)N[C@@H](CC(=O)O)C(=O)N[C@@H](Cc1ccccc1)C(N)=O` was run?
Answer: The Potency was “inactive”.

Question: For `O=C[C@H](O)[C@@H](O)[C@@H](O)[C@H](O)CO`, which “activation” value is on record?
Answer: Its value is -0.132% (inactive).

Question: Which “activation” value does the source give for `COC(=O)[C@H]1[C@H]2C[C@H]3c4[nH]c5ccccc5c4CCN3C[C@H]2CC[C@@H]1O` here?
Answer: The value was -9.78% (inactive).

Question: How did the “activation” value turn out when `CCOC(=O)[C@H](CCc1ccccc1)N[C@@H](C)C(=O)N1[C@H](C(=O)O)C[C@H]2CCCC[C@@H]21` was run?
Answer: Its value is 0.394% (inactive).

Question: Which “activation” value does the source give for `CC(C)CCC[C@@H](C)[C@H]1CC[C@H]2[C@@H]3CC=C4C[C@@H](O)CC[C@]4(C)[C@H]3CC[C@]12C` here?
Answer: Its value is 0.691% (inactive).

Question: Which “activation” value does the source give for `C=CC[N@@+]12CC[C@@]34c5ccccc5N5/C=C6/[C@H]7C[C@H]8[C@@]9(CC[N@@+]8(CC=C)C/C7=C/CO)c7ccccc7N(/C=C(/[C@@H](C[C@@H]31)/C(=C\CO)C2)[C@H]54)[C@@H]69` here?
Answer: Its value is 0.812% [at 26.2 µM] (inactive).

Question: With `CC(=O)Oc1cc(C(F)(F)F)ccc1C(=O)O` as the compound, how does the “activation” value read?
Answer: The value was -1.83% [at 26.2 µM] (inactive).

Question: How did the “activation” value turn out when `O=c1[nH]c(=O)n([C@H]2C[C@H](O)[C@@H](CO)O2)cc1/C=C/Br` was run?
Answer: Its value is 0.547% (inactive).

Question: With `CC(C)=CCC/C(C)=C/CC/C(C)=C/CC/C=C(\C)CC/C=C(\C)CCC=C(C)C` as the compound, how does the Potency read?
Answer: The Potency was “inactive”.

Question: How did the Potency turn out when `Cc1cc(-c2ccc(N=Nc3ccc4c(S(=O)(=O)O)cc(S(=O)(=O)O)c(N)c4c3O)c(C)c2)ccc1N=Nc1ccc2c(S(=O)(=O)O)cc(S(=O)(=O)O)c(N)c2c1O` was run?
Answer: The Potency was “inactive”.

Question: With `O=C1CCC(c2ccc(-n3ccnc3)cc2)=NN1` as the compound, how does the “activation” value read?
Answer: The value was 6.42% (inactive).

Question: How did the Potency turn out when `C=CC1=C(C(=O)O)N2C(=O)[C@@H](NC(=O)/C(=N\O)c3csc(N)n3)[C@H]2SC1` (stereo in doubt) was run?
Answer: Its Potency is “inactive”.

Question: `CCCCC[C@H](O)/C=C/[C@@H]1[C@@H](C/C=C\CCCC(=O)O)[C@@H](O)C[C@H]1O` was tested. Which Potency did it give?
Answer: Its Potency is “inactive”.

Question: Which “activation” value does the source give for `COc1ccc(/C=N/NC(=O)c2ccncc2)c(C(=O)O)c1OC` here?
Answer: Its value is 0.332% (inactive).

Question: Which “activation” value does the source give for `O=P(O)(O)OP(=O)(O)OP(=O)(O)O` here?
Answer: Its value is -1.19% (inactive).

Question: With `C[S+](CC[C@H](N)C(=O)O)C[C@H]1O[C@@H](n2cnc3c(N)ncnc32)[C@H](O)[C@@H]1O` (stereo partly specified) as the compound, how does the Potency read?
Answer: Its Potency is “inactive”.

Question: For `CCN(CC)CCOC[C@H]1O[C@@H](O)[C@H](OCCN(CC)CC)[C@@H](O)[C@@H]1O`, which “activation” value is on record?
Answer: Its value is 0.561% (inactive).

Question: `CC(C)C[C@H](NC(=O)[C@@H](COC(C)(C)C)NC(=O)[C@H](Cc1ccc(O)cc1)NC(=O)[C@H](CO)NC(=O)[C@H](Cc1c[nH]c2ccccc12)NC(=O)[C@H](Cc1cnc[nH]1)NC(=O)[C@@H]1CCC(=O)N1)C(=O)N[C@@H](CCCN=C(N)N)C(=O)N1CCC[C@H]1C(=O)NNC(N)=O` was tested. Which Potency did it give?
Answer: The Potency was “inactive”.

Question: With `CC/C(=C(/CC)c1ccc(OP(=O)(O)O)cc1)c1ccc(OP(=O)(O)O)cc1` as the compound, how does the “activation” value read?
Answer: Its value is -3.58% (inactive).
